Assay results as given in ChEMBL document CHEMBL1961873, “Compounds: GSK PKIS; Assays: Nanosyn kinase panel” (2012).

What follows are molecules tested against RAC-alpha serine/threonine-protein kinase (Homo sapiens) (UniProt P31749). Details: at 0.1 µM.
Chain of RAC-alpha serine/threonine-protein kinase (Homo sapiens) (P31749 whole entry): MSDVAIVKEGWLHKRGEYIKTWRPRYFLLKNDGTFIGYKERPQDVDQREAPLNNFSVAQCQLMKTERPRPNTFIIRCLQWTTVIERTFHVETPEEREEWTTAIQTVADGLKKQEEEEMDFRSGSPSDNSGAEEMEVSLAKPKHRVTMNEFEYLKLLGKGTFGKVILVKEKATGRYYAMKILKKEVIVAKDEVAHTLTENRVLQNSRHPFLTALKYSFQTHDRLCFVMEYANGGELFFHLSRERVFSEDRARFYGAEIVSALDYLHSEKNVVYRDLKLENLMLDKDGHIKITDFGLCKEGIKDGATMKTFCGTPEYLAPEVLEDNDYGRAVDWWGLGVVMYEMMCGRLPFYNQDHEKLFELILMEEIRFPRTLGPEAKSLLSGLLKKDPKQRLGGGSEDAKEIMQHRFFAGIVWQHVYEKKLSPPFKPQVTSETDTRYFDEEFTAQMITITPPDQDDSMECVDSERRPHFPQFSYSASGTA

Row | Structure (SMILES) | inhibition [%]
1 | NC(=O)Cc1ccccc1Oc1nccc(-c2c(-c3ccc(F)cc3)ncn2C2CCNCC2)n1 | 0.16
2 | NS(=O)(=O)c1ccc(Nc2cc(-c3ccc(O)c(F)c3)n[nH]2)cc1 | -3.05
3 | Clc1ccc(CNc2nccc(-c3cnn4ncccc34)n2)cc1 | 0.58
4 | COc1ccc2cc(-c3c(-c4ccncc4)nc(-c4ccc([S+](C)[O-])cc4C)n3C)ccc2c1 (stereo not drawn) | -0.62
5 | NS(=O)(=O)c1ccc(N/N=C2\C(=O)Nc3ccc(-c4cnco4)cc32)cc1 | -3.71
6 | O=C1Nc2ccccc2/C1=C/Nc1ccc(-n2cncn2)cc1 | 0.19
7 | Fc1ccc(-c2ncn(C3CCNCC3)c2-c2ccnc(Oc3ccc(Oc4ccccc4)cc3)n2)cc1 | 1.23
8 | COc1cc2ncn(-c3cc(OCc4ccccc4C(F)(F)F)c(C(C)=O)s3)c2cc1OC | 0.53
9 | CN(C)CCOc1ccc(-c2cc(-c3ccc4c(c3)CCC4=NO)c(-c3ccncc3)o2)cc1 | -0.58
10 | Cc1ccc(NC(=O)c2ccoc2)cc1-c1ccc(C(=O)NCC2CC2)cc1 | 0.37
11 | O=C(Nc1n[nH]c2nc(-c3ccc(O)cc3)c(Br)cc12)C1CC1 | 0.84
12 | COc1cc(N2CCN(C(C)C)CC2)ccc1Nc1nc(Nc2ccc(F)cc2C(=O)NC[C@@H](O)CO)c2cc[nH]c2n1 | -3.58
13 | COc1ccc2cc(-c3c(-c4ccncc4)nc(-c4ccc(S(C)(=O)=O)cc4C)n3C)ccc2c1 | 1.8
14 | CCN(CC)Cc1ccc(Nc2nccc(-c3cnn4ncccc34)n2)cc1 | -2.02
15 | c1ccc(Oc2ccc(Nc3ncc(-c4ccccc4)o3)cc2)cc1 | 0.05
16 | CCc1cccc(CC)c1/C=C/c1cncc(C(=O)NC)c1 | 0.7
17 | NC(=O)c1cc(-c2ccc(F)cc2)cc(-c2ccncc2)c1N | 0.92

Row | Structure (SMILES) | inhibition [%]
18 | COc1cc(Nc2ncc3c(C)nc(-c4cccc(Oc5ccccc5)c4)n3n2)cc(OC)c1OC | 0.97
19 | C[C@@H](Oc1cc(-n2cnc3ccc(OC4CCN(C)CC4)cc32)sc1C(N)=O)c1ccccc1Cl | -2.97
20 | CN(c1ccc(NC(=O)Nc2c(Cl)cccc2Cl)cc1)c1ccnc(Nc2cccc(CS(C)(=O)=O)c2)n1 | 0.48
21 | Cc1ccc(C(=O)NC2CCC2)cc1-c1ccc(C(=O)NCC2CC2)cc1 | 0.45
22 | COc1ccc2ncn(-c3cc(O[C@H](C)c4ccccc4Cl)c(C(N)=O)s3)c2c1 | -3.63
23 | CCC(=O)Nc1ccc(C)c(-c2ccc(C(=O)NCC3CC3)cc2)c1 | 0.29
24 | CCS(=O)(=O)c1ccc(OC)c(Nc2ncc(-c3ccccc3Cl)o2)c1 | 0.85
25 | Fc1ccc(-c2c(-c3ccncc3)nc3n2CCS3)cc1 | -3.71
26 | COC(=O)Nc1nc2ccc(Sc3ccc(NC(=O)Nc4cc(C(F)(F)F)ccc4F)cc3)cc2[nH]1 | 0.65
27 | O=C(Nc1n[nH]c2cc(-c3cc(F)ccc3F)ccc12)C1CC1 | 0.77
28 | CS(=O)(=O)CCNCc1cc(-c2cc3c(Nc4ccc(OCc5cccc(F)c5)c(Cl)c4)ncnc3s2)cs1 | 0.79
29 | CCc1nccc2c1nc(-c1nonc1N)n2CC | -0.45
30 | COc1cc(C)c(N(C)C(=O)CN(C)C)cc1Nc1nc(Nc2cccc(F)c2C(N)=O)c2cc[nH]c2n1 | -1.91
31 | Nc1nccc(-c2c(-c3ccc(F)cc3)ncn2C2CCC(O)CC2)n1 (stereo not drawn) | -1.5
32 | O=C1NC(=O)C(c2cccc(Cl)c2)=C1Nc1ccc(Cl)c(C(=O)O)c1 | 0.08
33 | CN(C)CCCNc1nccc(-c2c(-c3ccc(F)cc3)nn3cc(C(F)(F)F)ccc23)n1 | -2.46
34 | Fc1ccc(-c2nc3n(c2-c2ccncc2)CCS3)cc1 | -2.42

These molecules were tested against RAC-alpha serine/threonine-protein kinase (Homo sapiens) (UniProt P31749). Details: at 1 µM.

Row | Structure (SMILES) | inhibition [%]
35 | NC(=O)Cc1ccccc1Oc1nccc(-c2c(-c3ccc(F)cc3)ncn2C2CCNCC2)n1 | 0.12
36 | NS(=O)(=O)c1ccc(Nc2cc(-c3ccc(O)c(F)c3)n[nH]2)cc1 | -2.1
37 | Clc1ccc(CNc2nccc(-c3cnn4ncccc34)n2)cc1 | 0.44
38 | COc1ccc2cc(-c3c(-c4ccncc4)nc(-c4ccc([S+](C)[O-])cc4C)n3C)ccc2c1 (stereo not drawn) | -0.09
39 | NS(=O)(=O)c1ccc(N/N=C2\C(=O)Nc3ccc(-c4cnco4)cc32)cc1 | -3.3
40 | O=C1Nc2ccccc2/C1=C/Nc1ccc(-n2cncn2)cc1 | -0.09
41 | Fc1ccc(-c2ncn(C3CCNCC3)c2-c2ccnc(Oc3ccc(Oc4ccccc4)cc3)n2)cc1 | 1.87
42 | COc1cc2ncn(-c3cc(OCc4ccccc4C(F)(F)F)c(C(C)=O)s3)c2cc1OC | 1.82
43 | CN(C)CCOc1ccc(-c2cc(-c3ccc4c(c3)CCC4=NO)c(-c3ccncc3)o2)cc1 | -0.16
44 | Cc1ccc(NC(=O)c2ccoc2)cc1-c1ccc(C(=O)NCC2CC2)cc1 | 0.55
45 | O=C(Nc1n[nH]c2nc(-c3ccc(O)cc3)c(Br)cc12)C1CC1 | 2.07
46 | COc1cc(N2CCN(C(C)C)CC2)ccc1Nc1nc(Nc2ccc(F)cc2C(=O)NC[C@@H](O)CO)c2cc[nH]c2n1 | -2.63
47 | COc1ccc2cc(-c3c(-c4ccncc4)nc(-c4ccc(S(C)(=O)=O)cc4C)n3C)ccc2c1 | 1.99
48 | CCN(CC)Cc1ccc(Nc2nccc(-c3cnn4ncccc34)n2)cc1 | -1.93
49 | c1ccc(Oc2ccc(Nc3ncc(-c4ccccc4)o3)cc2)cc1 | 0.39
50 | CCc1cccc(CC)c1/C=C/c1cncc(C(=O)NC)c1 | 0.8
51 | NC(=O)c1cc(-c2ccc(F)cc2)cc(-c2ccncc2)c1N | 1.2

Row | Structure (SMILES) | inhibition [%]
52 | COc1cc(Nc2ncc3c(C)nc(-c4cccc(Oc5ccccc5)c4)n3n2)cc(OC)c1OC | 1.22
53 | C[C@@H](Oc1cc(-n2cnc3ccc(OC4CCN(C)CC4)cc32)sc1C(N)=O)c1ccccc1Cl | -3.84
54 | CN(c1ccc(NC(=O)Nc2c(Cl)cccc2Cl)cc1)c1ccnc(Nc2cccc(CS(C)(=O)=O)c2)n1 | 1.09
55 | Cc1ccc(C(=O)NC2CCC2)cc1-c1ccc(C(=O)NCC2CC2)cc1 | -0.14
56 | COc1ccc2ncn(-c3cc(O[C@H](C)c4ccccc4Cl)c(C(N)=O)s3)c2c1 | -2.95
57 | CCC(=O)Nc1ccc(C)c(-c2ccc(C(=O)NCC3CC3)cc2)c1 | 0.52
58 | CCS(=O)(=O)c1ccc(OC)c(Nc2ncc(-c3ccccc3Cl)o2)c1 | 0.46
59 | Fc1ccc(-c2c(-c3ccncc3)nc3n2CCS3)cc1 | -2.76
60 | COC(=O)Nc1nc2ccc(Sc3ccc(NC(=O)Nc4cc(C(F)(F)F)ccc4F)cc3)cc2[nH]1 | 0.76
61 | O=C(Nc1n[nH]c2cc(-c3cc(F)ccc3F)ccc12)C1CC1 | 0.09
62 | CS(=O)(=O)CCNCc1cc(-c2cc3c(Nc4ccc(OCc5cccc(F)c5)c(Cl)c4)ncnc3s2)cs1 | 0.35
63 | CCc1nccc2c1nc(-c1nonc1N)n2CC | 0.43
64 | COc1cc(C)c(N(C)C(=O)CN(C)C)cc1Nc1nc(Nc2cccc(F)c2C(N)=O)c2cc[nH]c2n1 | -1.8
65 | Nc1nccc(-c2c(-c3ccc(F)cc3)ncn2C2CCC(O)CC2)n1 (stereo not drawn) | -1.14
66 | O=C1NC(=O)C(c2cccc(Cl)c2)=C1Nc1ccc(Cl)c(C(=O)O)c1 | 1.15
67 | CN(C)CCCNc1nccc(-c2c(-c3ccc(F)cc3)nn3cc(C(F)(F)F)ccc23)n1 | -2.95
68 | Fc1ccc(-c2nc3n(c2-c2ccncc2)CCS3)cc1 | -2.29
